Reference: PubChem BioAssay AID1508622 (National Center for Advancing Translational Sciences (NCATS), 2021)
The source made the active and inactive calls. Calls follow the shape of the dose curve; as a rule, active = well fitted activation curve with a large enough effect; inconclusive = small, poorly fitted or top-dose-only effect; inactive = no such curve, though single readings can be large or run the other way.

test: Confirmatory qHTS for Identification of Small Molecule Activators of Huntingtin-Antisense Promoter Activity; details: HEK293 HTT-AS promoter firefly luciferase reporter, 24 h; series mostly up to 57.5 µM
Source text: Assay Provider: Russell L. Margolis M.D.
Department Neurology, Johns Hopkins University School of Medicine, Baltimore, MD
Huntington's Disease (HD) is a neurodegenerative disorder caused by a CAG repeat expansion in exon 1 of huntingtin (HTT). While there are currently no disease-modifying treatments for HD, recent efforts have focused on development of nucleotide-based therapeutics to lower HTT expression. As an alternative to siRNA or oligonucleotide methods, we hypothesized that suppression of HTT expression might be accomplished by small molecules that either (1) directly decrease HTT expression by suppressing HTT promoter activity or (2) indirectly decrease HTT expression by increasing the promoter activity of HTT-AS, the gene antisense to HTT that appears to inhibit expression of HTT.
We developed and employed a high throughput screen for modifiers of HTT and HTT-AS promoter activity using luminescent reporter HEK293 cells; of the 52,041 compounds tested, we identified 898 replicable hits. We used a rigorous stepwise approach to assess compound toxicity and the capacity of the compounds to specifically lower huntingtin protein in 5 different cell lines, including HEK293 cells, HD lymphoblastoid cells, mouse primary neurons, HD iPSCs differentiated into cortical-like neurons, and HD hESCs. We found no compounds which were able to lower huntingtin without lowering cell viability in all assays, though the potential efficacy of a few compounds at non-toxic doses could not be excluded.
SEQUENCE No. (1, 2, 3, etc.); […] (e.g., Cells, Incubation, Reagent, etc.); VALUE and DESCRIPTION.
1; Reagent; 4 uL; 2,500 Hek293 luciferase reporter cells per wells
3; Compound; 23 nL; Control inhibitor / compound library
5; Reagent; 2.5 uL; Firefly Luc reagent; Dual-Glo Luciferase Reporter Assay System (Promega)
6; Time; 10 min; room temperature incubation
7; Detection; Luminescence; FLuc
NOTES (numbers refer to sequence above)
1; High-throughput screening, measuring luminescence from a Hek293 luciferase reporter, was performed in 1,536 well white-walled tissue-culture treated plates. 2,500 cells were plated in 4 uL of Opti-MEM per well using a Multidrop Combi Reagent Dispenser (ThermoFisher).
2; Assay plates were cultured for 24 hours.
3; Control inhibitor (PTC124; final concentration of 50 uM) and compound library (at final concentrations of 460 nM - 57.5 uM) were added to the assay plate using the Kalypsis Pintool Robotic System equipped with 1536 pinheads.
4; Cells were then incubated for 24 hours at 37C prior to luminescence measurements.
5; In all cases, luminescence was measured using the Dual-Glo Luciferase Reporter Assay System (Promega) following the manufacturer's instructions.
6; Room temperature incubation.
7; Luminescence signal was obtained using the PerkinElmer ViewLux plate reader. Results were normalized to vehicle control (0% activity) and zero RLU (-100% activity).

| Structure (SMILES) | outcome |
| --- | --- |
| Nc1c(C(=O)Nc2ccc(Cl)c(C(F)(F)F)c2)sc2nc3c(cc12)N1CCC3CC1 | inactive |
| CCN(CC)C(=O)N[C@@H]1C=C2c3cccc4[nH]cc(c34)C[C@@H]2N(C)C1 | inactive |
| CCN(CC)C(=O)c1ccc(NC(=O)CCn2nc(-c3ccc(Cl)cc3)c3ccccc3c2=O)cc1 | inactive |
| COc1ccc(-n2c(/C=C\c3ccccc3F)nc3ccccc3c2=O)cc1OC | inactive |
| CSc1ccc(CN2CCN(C(=O)COc3cccc(C)c3)CC2)cc1 | inactive |
| COC(=O)c1ccc(NC(=O)c2cccn(Cc3ccccc3C)c2=O)cc1 | inactive |
| O=C(N[C@H]1CN2CCC1CC2)c1ccc(Cl)cc1 | inactive |
| Cc1cccc(-n2c(/C=C\c3cccc(Br)c3)nc3ccccc3c2=O)c1 | inactive |
| COc1cccc(C2SCC(=O)Nc3c2c(C)nn3-c2ccc(C)c(Cl)c2)c1OC (configuration not stated) | inactive |
| O=c1c2ccccc2nc(/C=C\c2ccc(F)cc2)n1-c1ccccc1F | inactive |
| Cc1cc(-n2c(/C=C/c3ccc(Br)s3)nc3ccccc3c2=O)ccc1Br | inactive |
| O=c1c2ccccc2nc(/C=C/c2cccc3ccccc23)n1-c1ccccc1Cl | inactive |
| CC(C)N[C@@H]1CCn2c(=O)[nH]c3cccc(c32)[C@@H]1O | inactive |
| CCOC(=O)c1ccc(NC(=O)c2cccn(Cc3ccccc3F)c2=O)cc1 | inactive |
| CCCCc1ccc(NC(=O)c2cccn(Cc3ccc(Cl)cc3)c2=O)cc1 | inactive |
| CCCOc1ccc(C2SCC(=O)Nc3c2c(C)nn3-c2cccc(C)c2)cc1OC (configuration not stated) | inactive |
| Cc1ccccc1Cn1cccc(C(=O)Nc2nc3ccccc3s2)c1=O | inactive |
| N#Cc1ccccc1NC(=O)c1cccn(Cc2ccccc2)c1=O | inactive |
| CCOc1ccc(NC(=O)c2cccn(Cc3cccc(Cl)c3)c2=O)cc1 | inactive |
| CC(C)(O)C=CC(=O)[C@](C)(O)[C@H]1[C@H](O)C[C@]2(C)[C@@H]3CC=C4[C@@H](C=C(O)C(=O)C4(C)C)[C@]3(C)C(=O)C[C@@]12C | inactive |
| Cc1ccc(-n2c(/C=C\c3ccc(F)c(F)c3)nc3ccccc3c2=O)c(C)c1 | inactive |
| Cc1ccc(-n2c(/C=C/c3ccc(Br)s3)nc3ccccc3c2=O)cc1 | inactive |
